Data as given in PubChem BioAssay.
The source made the active and inactive calls.

Key:
[1] = system: PRMT1 (protein arginine N-methyltransferase 1); test: small molecules binding arginine methyltransferase PRMT1 – biochemical, small-molecule microarray, 635 nm fluorescence, primary screen (AID 1088); details: higher = more signal;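 further: binding of Prmt1 protein to compounds spotted on small-molecule microarray slides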
[2] = growth effects on S. cerevisiae YJM789 – YJM789 clinical isolate, OD600, 24 h, basal, primary screen (AID 1089); details: higher = more signal, called active from +8 up or from −8 down;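 further: growth of clinical yeast isolate S. cerevisiae YJM 789 seeded 1000 cells per well; test concentration not given here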
[3] = S. pombe growth modifiers, basal conditions – strain 972, OD600, 24 h, no modulator, primary screen (AID 1090);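 further: basal condition with compound alone and no growth modifier present; test concentration not given here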; details: S. pombe 972 growth, higher = more signal, called active from +8 up or from −8 down
[4] = budding yeast growth modifiers under rapamycin – strain BY4716, OD600, 96 h, primary screen (AID 1091); further: test concentration not given here; details: S. cerevisiae BY4716 + rapamycin, higher = more signal, called active from +8 up or from −8 down
[5] = target: Torsin-1A-interacting protein 2 (Homo sapiens) (UniProt Q8NFQ8); test: small molecules binding lysate-expressed LULL1 – cell lysate, human LULL1 lysate, 635/667 nm fluorescence, primary screen (AID 1092); details: small-molecule microarray, hLULL1 lysate binding, 635 nm fluorescence; higher = more signal;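 further: probe is lysate of COS7 cells overexpressing human LULL1; score merges per-feature 667 nm fluorescence with signal-to-noise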
Sequence of Torsin-1A-interacting protein 2 (Homo sapiens) (Q8NFQ8 whole entry, looked up): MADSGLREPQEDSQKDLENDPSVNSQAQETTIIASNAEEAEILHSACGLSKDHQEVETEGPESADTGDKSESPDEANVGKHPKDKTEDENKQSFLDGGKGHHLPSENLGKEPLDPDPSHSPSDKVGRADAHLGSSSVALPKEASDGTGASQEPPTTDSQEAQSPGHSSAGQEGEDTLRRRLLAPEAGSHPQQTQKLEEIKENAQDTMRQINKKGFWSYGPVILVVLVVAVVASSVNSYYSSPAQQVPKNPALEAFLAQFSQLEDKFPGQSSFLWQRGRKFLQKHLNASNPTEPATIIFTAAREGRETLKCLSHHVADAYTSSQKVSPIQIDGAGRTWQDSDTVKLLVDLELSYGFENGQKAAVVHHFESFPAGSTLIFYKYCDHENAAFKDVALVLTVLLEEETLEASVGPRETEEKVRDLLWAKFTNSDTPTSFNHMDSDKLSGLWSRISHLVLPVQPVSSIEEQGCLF

[6] = optical density change of DRC41 E. coli – strain DRC41, OD650, 24 h, E. coli filamentation project, primary screen (AID 1093);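 further: MC1000 strain lacking acrAB efflux and sulA so SOS filamentation is blocked; test concentration not given here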; details: E. coli DRC41 growth, higher = more signal, called active from +8 up or from −8 down
[7] = probe aLefty2 binding to arrayed compounds – biochemical, biotinylated probe, 635/667 nm fluorescence, primary screen (AID 1094); details: small-molecule microarray, higher = more signal;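 further: score merges spot fluorescence near 667 nm with spot signal-to-noise ratio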
[8] = system: Noggin (protein binding on small-molecule microarray); test: small molecules binding Noggin protein – biochemical, 635/667 nm fluorescence, primary screen (AID 1095); details: 635 nm fluorescence, higher = more signal;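 further: score merges 667 nm feature fluorescence with signal to noise over triplicate slides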
[9] = target: Neurogenic locus notch homolog protein 3 (Homo sapiens) (UniProt Q9UM47); test: small molecules binding NOTCH3 protein – biochemical, 635/667 nm fluorescence, primary screen (AID 1096); details: small-molecule microarray, 635 nm fluorescence, higher = more signal
Sequence of Neurogenic locus notch homolog protein 3 (Homo sapiens) (Q9UM47 whole entry, looked up): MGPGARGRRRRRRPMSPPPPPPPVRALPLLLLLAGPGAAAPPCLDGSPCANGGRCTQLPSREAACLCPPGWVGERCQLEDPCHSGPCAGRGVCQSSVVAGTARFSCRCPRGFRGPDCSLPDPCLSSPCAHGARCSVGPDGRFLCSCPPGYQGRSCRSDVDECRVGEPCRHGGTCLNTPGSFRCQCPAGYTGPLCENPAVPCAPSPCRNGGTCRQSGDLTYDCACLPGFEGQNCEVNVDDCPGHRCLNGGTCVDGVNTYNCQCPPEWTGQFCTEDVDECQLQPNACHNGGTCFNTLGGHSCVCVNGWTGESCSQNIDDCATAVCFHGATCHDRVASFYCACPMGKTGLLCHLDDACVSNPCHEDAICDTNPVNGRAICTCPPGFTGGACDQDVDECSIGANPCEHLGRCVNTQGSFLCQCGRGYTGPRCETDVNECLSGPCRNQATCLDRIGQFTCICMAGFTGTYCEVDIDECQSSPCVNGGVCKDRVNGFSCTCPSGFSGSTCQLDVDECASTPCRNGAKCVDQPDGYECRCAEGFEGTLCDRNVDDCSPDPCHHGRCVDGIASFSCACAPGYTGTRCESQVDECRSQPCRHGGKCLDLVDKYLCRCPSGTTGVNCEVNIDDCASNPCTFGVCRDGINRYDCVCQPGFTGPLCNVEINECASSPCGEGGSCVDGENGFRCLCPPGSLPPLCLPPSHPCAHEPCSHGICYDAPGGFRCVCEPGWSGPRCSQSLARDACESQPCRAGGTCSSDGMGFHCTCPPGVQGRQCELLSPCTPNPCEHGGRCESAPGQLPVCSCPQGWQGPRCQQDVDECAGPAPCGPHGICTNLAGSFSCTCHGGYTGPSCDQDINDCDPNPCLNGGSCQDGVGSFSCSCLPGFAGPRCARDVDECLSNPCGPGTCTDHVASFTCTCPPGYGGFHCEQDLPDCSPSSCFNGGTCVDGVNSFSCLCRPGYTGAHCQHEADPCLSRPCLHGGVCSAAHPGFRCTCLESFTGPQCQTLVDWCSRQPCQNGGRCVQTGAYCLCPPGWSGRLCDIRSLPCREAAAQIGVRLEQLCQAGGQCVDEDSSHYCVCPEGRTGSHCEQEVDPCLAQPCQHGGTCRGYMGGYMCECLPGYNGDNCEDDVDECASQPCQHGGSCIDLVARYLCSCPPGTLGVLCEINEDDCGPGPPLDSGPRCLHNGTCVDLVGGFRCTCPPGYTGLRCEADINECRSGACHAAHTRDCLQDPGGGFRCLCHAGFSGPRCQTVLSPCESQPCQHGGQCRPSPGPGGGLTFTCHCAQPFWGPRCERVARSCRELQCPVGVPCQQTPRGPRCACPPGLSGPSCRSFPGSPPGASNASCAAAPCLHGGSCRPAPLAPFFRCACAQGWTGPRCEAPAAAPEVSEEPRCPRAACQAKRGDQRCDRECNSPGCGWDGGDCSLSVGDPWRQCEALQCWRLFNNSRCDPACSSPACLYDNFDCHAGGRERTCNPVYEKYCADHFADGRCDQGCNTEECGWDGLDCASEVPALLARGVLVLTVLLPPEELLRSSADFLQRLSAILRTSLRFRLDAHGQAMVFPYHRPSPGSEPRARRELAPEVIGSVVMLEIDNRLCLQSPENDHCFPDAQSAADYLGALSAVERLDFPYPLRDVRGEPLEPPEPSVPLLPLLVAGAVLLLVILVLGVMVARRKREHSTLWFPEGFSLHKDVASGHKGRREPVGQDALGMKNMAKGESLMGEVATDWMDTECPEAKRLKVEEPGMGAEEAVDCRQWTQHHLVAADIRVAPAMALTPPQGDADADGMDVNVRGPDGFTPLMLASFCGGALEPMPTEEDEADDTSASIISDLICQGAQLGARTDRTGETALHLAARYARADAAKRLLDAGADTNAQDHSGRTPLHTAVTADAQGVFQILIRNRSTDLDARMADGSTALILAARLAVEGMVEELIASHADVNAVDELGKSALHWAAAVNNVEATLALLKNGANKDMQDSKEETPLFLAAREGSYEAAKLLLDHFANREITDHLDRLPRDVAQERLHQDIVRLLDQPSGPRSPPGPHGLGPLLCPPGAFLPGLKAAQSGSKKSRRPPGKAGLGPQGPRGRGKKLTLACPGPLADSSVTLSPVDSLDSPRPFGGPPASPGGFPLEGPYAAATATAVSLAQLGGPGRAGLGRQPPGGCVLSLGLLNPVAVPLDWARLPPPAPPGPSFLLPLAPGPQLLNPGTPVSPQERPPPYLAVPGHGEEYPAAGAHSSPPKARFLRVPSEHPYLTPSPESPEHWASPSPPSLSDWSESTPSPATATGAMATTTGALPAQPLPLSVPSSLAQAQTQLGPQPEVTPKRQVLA

[10] = probe aEGFR binding to arrayed compounds – biochemical, biotinylated probe, 635/667 nm fluorescence, primary screen (AID 1097); details: small-molecule microarray, higher = more signal;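 further: probe is a biotinylated anti-EGFR antibody binding compounds printed on slides; score combines fluorescence near 667 nm and signal to noise of each spot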
[11] = system: Plasmodium falciparum Sir2 (PF13_0152, Sir2A); test: Plasmodium falciparum Sir2A binding compounds – biochemical, small-molecule microarray, 635 nm fluorescence, primary screen (AID 1098); details: fluorescence 635 nm, higher = more signal;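 further: score merges spot fluorescence intensity with its signal-to-noise ratio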
[12] = probe aDKK1 binding to arrayed compounds – biochemical, biotinylated probe, 635/667 nm fluorescence, primary screen (AID 1099); details: small-molecule microarray, higher = more signal;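 further: score merges 667nm spot fluorescence with signal to noise across triplicate slides; reference of the scale not given here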
[13] = probe aCHRDL2 binding to arrayed compounds – biochemical, biotinylated probe, 635/667 nm fluorescence, primary screen (AID 1100); details: small-molecule microarray, higher = more signal
[14] = change in splice reporter luminescence, either direction, cell-based, HEK293, spliceosome inhibition project, primary screen (AID 1101); details: HEK293 splicing luciferase reporter, 24 h, higher = more signal, called active from +8 up or from −8 down;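 further: HEK293 cells carrying a splicing-competent luciferase reporter gene; test concentration not given here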
[15] = target: Fibroblast growth factor 10 (Homo sapiens) (UniProt O15520); test: compounds binding fibroblast growth factor 10 – biochemical, small-molecule microarray, 635 nm fluorescence, primary screen (AID 1102); details: FGF10 binding, fluorescence 635 nm, higher = more signal
Sequence of Fibroblast growth factor 10 (Homo sapiens) (O15520 whole entry, looked up): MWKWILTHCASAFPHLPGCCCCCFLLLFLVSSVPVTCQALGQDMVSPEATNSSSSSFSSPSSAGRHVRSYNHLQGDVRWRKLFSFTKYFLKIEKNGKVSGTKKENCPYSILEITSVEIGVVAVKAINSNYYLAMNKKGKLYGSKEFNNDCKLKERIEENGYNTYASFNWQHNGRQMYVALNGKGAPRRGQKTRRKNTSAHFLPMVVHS

[16] = system: glycogen synthase kinase-3 (GSK3A per assay name; protocol says GSK3B); test: compounds binding glycogen synthase kinase-3 – biochemical, small-molecule microarray, 635 nm fluorescence, GSK3A, primary screen (AID 1103); details: fluorescence 635 nm, higher = more signal; further: the record names both GSK3A and GSK3B
[17] = target: Epidermal growth factor receptor (Homo sapiens) (UniProt P00533); test: compounds binding epidermal growth factor receptor – biochemical, small-molecule microarray, 635 nm fluorescence, primary screen (AID 1104); details: EGFR binding, higher = more signal;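 further: score merges 667 nm emission intensity with spot signal to noise over triplicate slides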
Sequence of Epidermal growth factor receptor (Homo sapiens) (P00533 whole entry, looked up): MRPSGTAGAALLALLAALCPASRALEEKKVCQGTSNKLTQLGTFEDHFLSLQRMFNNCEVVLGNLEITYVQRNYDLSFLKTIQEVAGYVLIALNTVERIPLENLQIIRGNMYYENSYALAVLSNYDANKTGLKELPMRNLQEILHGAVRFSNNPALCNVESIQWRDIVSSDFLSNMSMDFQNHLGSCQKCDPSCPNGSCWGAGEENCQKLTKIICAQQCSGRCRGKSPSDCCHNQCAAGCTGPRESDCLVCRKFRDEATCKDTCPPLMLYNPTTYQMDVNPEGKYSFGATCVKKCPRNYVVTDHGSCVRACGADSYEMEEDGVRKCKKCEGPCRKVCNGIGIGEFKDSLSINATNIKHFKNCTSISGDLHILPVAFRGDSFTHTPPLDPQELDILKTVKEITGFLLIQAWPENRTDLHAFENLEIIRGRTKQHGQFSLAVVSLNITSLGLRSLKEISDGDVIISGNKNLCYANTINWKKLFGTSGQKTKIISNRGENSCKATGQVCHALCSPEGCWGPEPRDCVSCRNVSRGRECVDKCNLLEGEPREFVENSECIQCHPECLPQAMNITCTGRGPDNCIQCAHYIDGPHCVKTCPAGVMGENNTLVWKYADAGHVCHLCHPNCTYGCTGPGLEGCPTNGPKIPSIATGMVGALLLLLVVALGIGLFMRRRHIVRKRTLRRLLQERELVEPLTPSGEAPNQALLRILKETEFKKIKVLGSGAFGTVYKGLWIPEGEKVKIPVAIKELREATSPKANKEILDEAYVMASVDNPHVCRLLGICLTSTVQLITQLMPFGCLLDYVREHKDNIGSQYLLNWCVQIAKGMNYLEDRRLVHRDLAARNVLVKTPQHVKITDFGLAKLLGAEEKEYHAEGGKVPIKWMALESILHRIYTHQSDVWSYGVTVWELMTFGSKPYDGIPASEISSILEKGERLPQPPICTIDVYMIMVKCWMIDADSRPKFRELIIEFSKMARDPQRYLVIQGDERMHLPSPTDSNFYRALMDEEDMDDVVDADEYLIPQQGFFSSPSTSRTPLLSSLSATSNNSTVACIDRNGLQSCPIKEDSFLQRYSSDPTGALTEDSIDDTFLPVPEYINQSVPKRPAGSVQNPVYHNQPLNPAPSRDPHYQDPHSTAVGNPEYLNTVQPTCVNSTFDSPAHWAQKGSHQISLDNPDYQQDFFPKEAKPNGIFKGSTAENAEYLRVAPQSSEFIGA

[18] = target: Follistatin-related protein 3 (Homo sapiens) (UniProt O95633); test: compounds binding follistatin-related protein 3 – biochemical, small-molecule microarray, 635 nm fluorescence, primary screen (AID 1105); details: FSTL3 binding, higher = more signal;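 further: score merges emission near 667 nm and signal to noise per printed spot across three slides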
Sequence of Follistatin-related protein 3 (Homo sapiens) (O95633 whole entry, looked up): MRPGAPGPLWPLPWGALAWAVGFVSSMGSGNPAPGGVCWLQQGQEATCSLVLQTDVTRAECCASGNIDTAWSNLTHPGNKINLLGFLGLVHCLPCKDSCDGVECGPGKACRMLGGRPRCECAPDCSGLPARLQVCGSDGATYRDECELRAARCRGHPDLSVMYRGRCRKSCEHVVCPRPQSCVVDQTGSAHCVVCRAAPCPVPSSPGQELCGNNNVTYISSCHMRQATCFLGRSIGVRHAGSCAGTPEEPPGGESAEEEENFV

[19] = target: Dickkopf-related protein 1 (Homo sapiens) (UniProt O94907); test: small molecules binding DKK1 protein – biochemical, small-molecule microarray, 635 nm fluorescence scan, primary screen (AID 1106); details: higher = more signal;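 further: score merges emission near 667 nm with signal to noise over three replicate slides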
Sequence of Dickkopf-related protein 1 (Homo sapiens) (O94907 whole entry, looked up): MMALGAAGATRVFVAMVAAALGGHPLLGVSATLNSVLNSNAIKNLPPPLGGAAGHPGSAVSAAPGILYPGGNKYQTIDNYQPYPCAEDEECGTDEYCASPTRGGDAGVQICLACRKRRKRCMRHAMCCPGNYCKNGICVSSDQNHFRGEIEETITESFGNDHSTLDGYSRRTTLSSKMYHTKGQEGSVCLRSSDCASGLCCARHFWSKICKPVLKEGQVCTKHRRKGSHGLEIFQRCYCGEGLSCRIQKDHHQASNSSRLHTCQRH

[20] = system: Inhibin beta A chain (activin A); test: small molecules binding activin A – biochemical, small-molecule microarray, 635 nm fluorescence scan, primary screen (AID 1107); details: INHBA, higher = more signal;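 further: mouse activin A protein probed at 4.33 µg/mL on printed slides; score merges bound-protein fluorescence near 667 nm with spot signal-to-noise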

Q: With O=C1O[C@H](c2ccccc2)[C@H](c2ccccc2)N2[C@H]1[C@@H](C(=O)N1CCN(c3ncccn3)CC1)[C@]1(C(=O)Nc3ccc(C#CCCO)cc31)[C@H]2c1ccccc1OCCO as the molecule, how does the composite z-score [1] read?
A: 1.54

Q: And the z-score [2]?
A: 1.36 (inactive)

Q: And the z-score [3]?
A: -1.62 (inactive)

Q: What about the z-score [4] of the same molecule?
A: 3.87 (inactive)

Q: And the composite z-score [5]?
A: 2.79

Q: What about the z-score [6] of the same molecule?
A: 0.797 (inactive)

Q: And the composite z-score [7]?
A: -0.166

Q: What about the composite z-score [8] of the same molecule?
A: 0.942

Q: What about the composite z-score [9] of the same molecule?
A: 1.06

Q: And the composite z-score [10]?
A: -0.0014

Q: And the composite z-score [11]?
A: 1.24

Q: What about the composite z-score [12] of the same molecule?
A: 0.0649

Q: What about the composite z-score [13] of the same molecule?
A: 0.447

Q: What about the z-score [14] of the same molecule?
A: 0.105 (inactive)

Q: And the composite z-score [15]?
A: 1.15

Q: What about the composite z-score [16] of the same molecule?
A: 1.11

Q: What about the composite z-score [17] of the same molecule?
A: 0.282

Q: What about the composite z-score [18] of the same molecule?
A: 0.501

Q: And the composite z-score [19]?
A: 0.525

Q: What about the composite z-score [20] of the same molecule?
A: -0.14

Q: What does the source list for CC(=O)NCCCC[C@@H]1NC(=O)[C@H]2C[C@@H](C(=O)NCCCCCN)[C@@H](c3cccc(OCCO)c3)N2C1=O?
A: composite z-score [1]: 0.907; z-score [2]: -1.51 (inactive); z-score [3]: -0.0234 (inactive); z-score [4]: -0.883 (inactive); composite z-score [5]: 2.23; z-score [6]: 1.56 (inactive); composite z-score [7]: -0.097; composite z-score [8]: 0.559; composite z-score [9]: 0.275; composite z-score [10]: -0.0155; composite z-score [11]: 0.878; composite z-score [12]: -0.0159; composite z-score [13]: 0.366; z-score [14]: -1.77 (inactive); composite z-score [15]: 0.757; composite z-score [16]: 0.4; composite z-score [17]: 0.103; composite z-score [18]: 0.0957; composite z-score [19]: 0.142; composite z-score [20]: 0.602

Q: For CCCCC(=C=CC[C@H](O)c1ccccc1OCCO)C[C@H](O)c1ccccn1, which composite z-score [1] is on record?
A: 1.13

Q: What about the z-score [2] of the same molecule?
A: 0.27 (inactive)

Q: And the z-score [3]?
A: -0.132 (inactive)

Q: And the z-score [4]?
A: 0.0422 (inactive)

Q: And the composite z-score [5]?
A: 0.0266

Q: And the z-score [6]?
A: 1.3 (inactive)

Q: What about the composite z-score [7] of the same molecule?
A: -0.0699

Q: And the composite z-score [8]?
A: 0.939

Q: What about the composite z-score [9] of the same molecule?
A: 0.0956

Q: And the composite z-score [10]?
A: -0.179

Q: And the composite z-score [11]?
A: 1.36

Q: What about the composite z-score [12] of the same molecule?
A: -0.127

Q: And the composite z-score [13]?
A: 0.211

Q: And the z-score [14]?
A: -0.471 (inactive)

Q: What about the composite z-score [15] of the same molecule?
A: 0.551

Q: What about the composite z-score [16] of the same molecule?
A: -0.251

Q: And the composite z-score [17]?
A: 0.324

Q: What about the composite z-score [18] of the same molecule?
A: 0.549

Q: What about the composite z-score [19] of the same molecule?
A: -0.0601

Q: And the composite z-score [20]?
A: 1.54

Q: Which composite z-score [1] does the source give for CN1C(=O)C2C=CC(C(O)c3ccc(F)cc3)N(N3CCCCC3)C2C1=O (stereo not given) here?
A: 1.07

Q: And the z-score [2]?
A: 1.15 (inactive)

Q: And the z-score [3]?
A: 1.27 (inactive)

Q: And the z-score [4]?
A: 2.06 (inactive)

Q: What about the composite z-score [5] of the same molecule?
A: 2.78

Q: What about the z-score [6] of the same molecule?
A: -1.17 (inactive)

Q: And the composite z-score [7]?
A: 0.682

Q: And the composite z-score [8]?
A: -0.513

Q: What about the composite z-score [9] of the same molecule?
A: 0.721

Q: What about the composite z-score [10] of the same molecule?
A: 0.204

Q: And the composite z-score [11]?
A: 1.56

Q: What about the composite z-score [12] of the same molecule?
A: 1.3

Q: What about the composite z-score [13] of the same molecule?
A: 1.33

Q: What about the z-score [14] of the same molecule?
A: 0.981 (inactive)

Q: What about the composite z-score [15] of the same molecule?
A: 0.252

Q: And the composite z-score [16]?
A: 0.432

Q: What about the composite z-score [17] of the same molecule?
A: -0.406

Q: And the composite z-score [18]?
A: -0.0733

Q: And the composite z-score [19]?
A: -1.3

Q: And the composite z-score [20]?
A: 1.23
